Our source for the AC50 and outcome values is PubChem BioAssay (EPA / NIEHS).

Values joined by “and” are separate entries in the source; they are usually repeats but may differ in a detail not shown here. Equal entries are not always repeated. Some structures have more than one record in an assay (separate samples or runs), and their calls can disagree. Active and inactive are the calls of the source. Rule for the calls: active = hit-call score of the fitted dose curve at least 0.9, where 1 is the maximum; inactive = score below 0.9.

What all share (settings): mRNA level, 48 h; actives raise or lower the signal
Read-out in test [1]: CYP2C8 (gene 1558)
Nature of the test: LTEA_HepaRG_CYP2C8: Life Technologies and Expression Analysis (LTEA) Assay for CYP2C8 using HepaRG (AID 2283483). In a few lines: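 CYP2C8 expression measured by TaqMan qRT-PCR and normalized to three housekeeping genes. HepaRG cultures were treated for 48 h with an eight-point half-log series topping at 100 uM, vehicle 0.5% DMSO, duplicates; fitted both directions against DMSO.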

Read-out in test [2]: CYP2C9 (gene 1559)
Nature of the test: LTEA_HepaRG_CYP2C9: Life Technologies and Expression Analysis (LTEA) Assay for CYP2C9 using HepaRG (AID 2283484). In a few lines: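 CYP2C9 transcript level, quantified by TaqMan qRT-PCR against three housekeeping genes, was fitted bidirectionally relative to 0.5% DMSO. HepaRG cultures were treated 48 h, in duplicate, at eight half-log concentrations topping at 100 uM.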

Read-out in test [3]: CYP2E1 (gene 1571)
As to the kind of experiment: LTEA_HepaRG_CYP2E1: Life Technologies and Expression Analysis (LTEA) Assay for CYP2E1 using HepaRG (AID 2283485). In a few lines: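 Readout is qRT-PCR of CYP2E1 mRNA, normalized to three housekeeping genes and fitted bidirectionally against 0.5% DMSO. HepaRG cells were dosed 48 h at eight concentrations, highest 100 uM with half-log dilutions.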

Read-out in test [4]: CYP4A11 (gene 1579)
As to the kind of experiment: LTEA_HepaRG_CYP4A11: Life Technologies and Expression Analysis (LTEA) Assay for CYP4A11 using HepaRG (AID 2283486). In a few lines: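 CYP4A11 transcript levels were quantified by TaqMan qRT-PCR after HepaRG human liver cells were treated for 48 hours with test chemicals (top 100 uM, half-log dilutions, 0.5% DMSO). Gain or loss of signal was fitted relative to DMSO.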

Read-out in test [5]: DNA damage-inducible transcript 3 (DDIT3), DDIT3 (gene 1649)
Nature of the test: LTEA_HepaRG_DDIT3: Life Technologies and Expression Analysis (LTEA) Assay for DNA damage-inducible transcript 3 (DDIT3) using HepaRG (AID 2283488). In a few lines: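 Cells are human HepaRG liver cells treated for 48 h with eight half-log concentrations up to 100 uM in 0.5% DMSO. Transcript levels come from qRT-PCR normalized to three housekeeping genes, with activity fitted in both directions relative to vehicle.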

Read-out in test [6]: Pro-epidermal growth factor (Homo sapiens) (UniProt P01133)
As to the kind of experiment: LTEA_HepaRG_EGF: Life Technologies and Expression Analysis (LTEA) Assay for Epidermal growth factor (EGF) using HepaRG (AID 2283489). In a few lines:
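qRT-PCR readout of EGF transcript after 48 h chemical exposure of HepaRG cells; eight concentrations from 100 uM down in half-log steps, duplicate wells, 0.5% DMSO vehicle. Bidirectional curve fitting against DMSO baseline.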

Read-out in test [7]: Early growth response protein 1 (EGR1) transcription factor, EGR1 (gene 1958)
Nature of the test: LTEA_HepaRG_EGR1: Life Technologies and Expression Analysis (LTEA) Assay for Early growth response protein 1 (EGR1) transcription factor using HepaRG (AID 2283490). In a few lines: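 EGR1 transcript levels quantified by qRT-PCR (Fluidigm arrays) against three housekeeping genes after 48 h chemical exposure of HepaRG cells. Eight-point half-log series topping at 100 uM, 0.5% DMSO vehicle, analyzed for gain or loss.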

Read-out in test [8]: Ezrin (EZR), EZR (gene 7430)
As to the kind of experiment: LTEA_HepaRG_EZR: Life Technologies and Expression Analysis (LTEA) Assay for Ezrin (EZR) using HepaRG (AID 2283491). In a few lines:
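Gain or loss of EZR mRNA is scored relative to 0.5% DMSO in human HepaRG cultures treated 48 h with test chemicals in duplicate, eight half-log concentrations from 100 uM.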

Read-out in test [9]: Fatty Acid-Binding Protein 1 (FABP1), FABP1 (gene 2168)
Nature of the test: LTEA_HepaRG_FABP1: Life Technologies and Expression Analysis (LTEA) Assay for Fatty Acid-Binding Protein 1 (FABP1) using HepaRG (AID 2283494). In a few lines: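 FABP1 expression by TaqMan qRT-PCR, normalised to three housekeeping genes, in HepaRG cells after 48 h chemical treatment. Eight-point half-log series topping at 100 uM in 0.5% DMSO, duplicates; gain or loss fitted relative to vehicle.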

Read-out in test [10]: Cytochrome P450 4A22 (Homo sapiens) (UniProt Q5TCH4)
As to the kind of experiment: LTEA_HepaRG_CYP4A22: Life Technologies and Expression Analysis (LTEA) Assay for Cytochrome P450 4A22 (CYP4A22) using HepaRG (AID 2283495). In a few lines:
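HepaRG, 48 h post-plating -> serum-free induction medium; dosed 48 h, duplicate, 8 conc. (100 uM top, half-log), 0.5% DMSO. Readout: CYP4A22 mRNA by qRT-PCR, ACTB/GAPDH/POLR2A normalization; gain/loss fit relative to DMSO.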

Read-out in test [11]: Cytochrome P450 7A1 (Homo sapiens) (UniProt P22680)
As to the kind of experiment: LTEA_HepaRG_CYP7A1: Life Technologies and Expression Analysis (LTEA) Assay for Cytochrome P450 7A1 (CYP7A1) using HepaRG (AID 2283496). In a few lines: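 HepaRG, 48 h exposure, 8-pt half-log series from 100 uM, 0.5% DMSO vehicle, duplicates. Readout: TaqMan qRT-PCR mRNA vs three housekeeping genes; bidirectional curve fit against DMSO baseline.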

Read-out in test [12]: Glutathione S-Transferase (GSTA2), GSTA2 (gene 2939)
As to the kind of experiment: LTEA_HepaRG_GSTA2: Life Technologies and Expression Analysis (LTEA) Assay for Glutathione S-Transferase (GSTA2) using HepaRG (AID 2283497). In a few lines:
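GSTA2 transcript levels came from Fluidigm TaqMan qRT-PCR normalized to three housekeeping genes, fitted in both directions against DMSO. HepaRG cultures received chemicals for 48 h in serum-free induction medium (0.5% DMSO), 8 half-log concentrations up to 100 uM, duplicate.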

Read-out in test [13]: Glutamate-cysteine ligase catalytic (GCLC), GCLC (gene 2729)
As to the kind of experiment: LTEA_HepaRG_GCLC: Life Technologies and Expression Analysis (LTEA) Assay for Glutamate-cysteine ligase catalytic (GCLC) using HepaRG (AID 2283498). In a few lines: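 Expression by TaqMan qRT-PCR, normalized to three housekeeping genes (ACTB, GAPDH, POLR2A), with up- or down-regulation fitted against DMSO. HepaRG cells dosed in duplicate for 48 h with 8 half-log concentrations up to 100 uM, vehicle 0.5% DMSO.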

Read-out in test [14]: Heat shock 70 kDa protein 1 (HSPA1A), gene 3303
As to the kind of experiment: LTEA_HepaRG_HSPA1A: Life Technologies and Expression Analysis (LTEA) Assay for Heat shock 70 kDa protein 1 (HSPA1A) using HepaRG (AID 2283502). In a few lines: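 Cells were plated and cultured for 48 h, then switched to serum-free induction medium. Chemicals were added at eight half-log concentrations up to 100 uM for 48 h. RNA was then isolated and HSPA1A measured by qRT-PCR with bidirectional curve fitting against DMSO.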

Read-out in test [15]: Cytochrome P450 3A4 (Homo sapiens) (UniProt P08684)
Nature of the test: LTEA_HepaRG_CYP3A4: Life Technologies and Expression Analysis (LTEA) Assay for CYP3A4 using HepaRG (AID 2283487). In a few lines: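 In a human hepatic line (HepaRG), duplicate wells were treated 48 h with up to 100 uM chemical in half-log dilutions. Endpoint: CYP3A4 mRNA induction or loss relative to 0.5% DMSO vehicle, by qRT-PCR.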

Read-out in test [16]: Cytochrome P450 3A7 (Homo sapiens) (UniProt P24462)
As to the kind of experiment: LTEA_HepaRG_CYP3A7: Life Technologies and Expression Analysis (LTEA) Assay for CYP3A7 using HepaRG (AID 2283492). In a few lines: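 CYP3A7 transcript levels were read by TaqMan qRT-PCR on Fluidigm arrays after 48 h chemical exposure of human HepaRG cells, with housekeeping-gene normalisation. Eight half-log concentrations up to 100 uM in 0.5% DMSO were tested in duplicate.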

Read-out in test [17]: Glutamate-cysteine ligase regulatory (GCLM), GCLM (gene 2730)
As to the kind of experiment: LTEA_HepaRG_GCLM: Life Technologies and Expression Analysis (LTEA) Assay for Glutamate-cysteine ligase regulatory (GCLM) using HepaRG (AID 2283500). In a few lines: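 Endpoint is GCLM transcript level by qRT-PCR, normalized to three housekeeping genes, after 48 h chemical exposure of human HepaRG cells (0.5% DMSO vehicle, top 100 uM, half-log dilutions). Fitting was bidirectional relative to DMSO.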

Read-out in test [18]: CYP3A5 (gene 1577)
Nature of the test: LTEA_HepaRG_CYP3A5: Life Technologies and Expression Analysis (LTEA) Assay for CYP3A5 using HepaRG (AID 2283493). In a few lines: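 Human HepaRG hepatic cells receive 48 h chemical treatment at eight concentrations (half-log steps from 100 uM) in 0.5% DMSO. Expression of CYP3A5 is quantified by Fluidigm qRT-PCR and normalized to three reference genes.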

Read-out in test [19]: Glutathione S-transferase M3 (GSTM3), GSTM3 (gene 2947)
Nature of the test: LTEA_HepaRG_GSTM3: Life Technologies and Expression Analysis (LTEA) Assay for Glutathione S-transferase M3 (GSTM3) using HepaRG (AID 2283501). In a few lines: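 qRT-PCR read-out of GSTM3 transcript, normalized to three housekeeping genes, from human HepaRG cells after 48 h chemical exposure. Eight-point half-log series, top 100 uM, 0.5% DMSO vehicle; gain or loss fitted relative to DMSO baseline.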

Sequence of Cytochrome P450 3A7 (Homo sapiens) (P24462 whole entry, looked up): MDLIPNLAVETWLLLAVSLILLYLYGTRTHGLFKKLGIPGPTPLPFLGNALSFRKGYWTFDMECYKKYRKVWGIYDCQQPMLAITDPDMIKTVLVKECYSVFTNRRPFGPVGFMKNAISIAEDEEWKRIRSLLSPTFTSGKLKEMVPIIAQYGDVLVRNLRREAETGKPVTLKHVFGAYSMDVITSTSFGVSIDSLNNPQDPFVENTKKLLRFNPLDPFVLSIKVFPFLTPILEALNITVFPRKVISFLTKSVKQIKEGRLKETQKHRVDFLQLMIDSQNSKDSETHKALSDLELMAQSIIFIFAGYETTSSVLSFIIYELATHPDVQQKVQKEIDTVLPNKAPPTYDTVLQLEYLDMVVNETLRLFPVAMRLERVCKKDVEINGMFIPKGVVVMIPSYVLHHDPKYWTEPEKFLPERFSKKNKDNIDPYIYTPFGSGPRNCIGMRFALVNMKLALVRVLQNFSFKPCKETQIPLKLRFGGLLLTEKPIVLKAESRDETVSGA
Sequence of Cytochrome P450 3A4 (Homo sapiens) (P08684 whole entry, looked up): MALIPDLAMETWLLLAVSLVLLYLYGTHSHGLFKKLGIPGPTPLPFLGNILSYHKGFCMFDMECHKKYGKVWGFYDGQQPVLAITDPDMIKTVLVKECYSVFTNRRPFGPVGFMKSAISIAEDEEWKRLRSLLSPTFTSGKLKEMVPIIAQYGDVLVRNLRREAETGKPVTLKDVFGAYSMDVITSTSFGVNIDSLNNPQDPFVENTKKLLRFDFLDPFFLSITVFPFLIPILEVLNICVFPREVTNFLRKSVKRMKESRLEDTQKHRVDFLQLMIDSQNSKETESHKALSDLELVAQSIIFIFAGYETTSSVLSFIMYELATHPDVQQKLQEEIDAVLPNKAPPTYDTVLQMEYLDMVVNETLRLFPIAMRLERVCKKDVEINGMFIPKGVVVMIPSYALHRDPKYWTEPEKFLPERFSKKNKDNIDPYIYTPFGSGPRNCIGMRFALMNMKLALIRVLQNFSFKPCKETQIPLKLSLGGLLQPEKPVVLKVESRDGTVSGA

Regarding `CC(C)(C)C(O)C(Oc1ccc(Cl)cc1)n1cncn1` (centres undefined), the AC50 in [1] was 3.91 µM (active) and 4.21 µM (active); in test [3] it was 25.8 µM (active) and 25.3 µM (active) and 29.5 µM (active); in test [4] it was 18.1 µM (active) and 13.8 µM (active) and 25.4 µM (active); in test [9], 50 µM (active) and 21.4 µM (active); in [10] it was 12.8 µM (active) and 14.6 µM (active) and 18 µM (active); in test [11], 8.02 µM (active) and 9.92 µM (active) and 1.24 µM (active). Also, the compound was classed as inactive in test [1], in [2], in test [5], in test [6], in [7] and in test [8]. Besides, the compound was classed as inactive in test [12], in test [13] and in test [14].
Turning to `CCC(C)(NC(=O)c1cc(Cl)c(C)c(Cl)c1)C(=O)CCl` (centres undefined), the AC50 is 81.6 µM (active) in [1]; 79.5 µM (active) in test [2]; 44 µM (active) in [3]; 50.2 µM (active) in test [4]; 88.2 µM (active) in [15]; 78.3 µM (active) in test [5]. Further, the concentration at half-maximal activity (AC50) in test [8] was 75.7 µM (active); in [16], 82.1 µM (active); in test [9] it was 46.5 µM (active); in test [10] it was 74.9 µM (active); in test [11], 73.8 µM (active); in test [12], 78.7 µM (active). Moreover, in test [14], the AC50 was 89.2 µM (active). The outcome in [6], in [7], in test [13] and in test [17] was inactive.
For `CCCN(CCOc1c(Cl)cc(Cl)cc1Cl)C(=O)n1ccnc1`, the AC50 in test [1] is 28.4 µM (active); in test [2], 31.9 µM (active); in test [3] it was 14.6 µM (active); in [4], 18.2 µM (active); in [15], 36.2 µM (active); in [5], 24 µM (active). The AC50 in test [6] was 12.1 µM (active); in test [7] it was 27.9 µM (active); in test [8], 31.1 µM (active); in [16], 32.4 µM (active); in test [9] it was 32.9 µM (active); in test [10] it was 27.7 µM (active). The AC50 was 33.2 µM (active) in [11], 31.8 µM (active) in test [12] and 12.4 µM (active) in test [13]. Further, the compound was called inactive in [18] and in [14].
As for `CNC(=O)/C=C(\C)OP(=O)(OC)OC`, the outcome in test [1], in [2], in test [3], in test [4], in test [15] and in test [5] was inactive. The compound was called inactive in [6], in test [7], in test [8], in test [16], in [9] and in test [10]. Also, the outcome in [11], in [12], in test [13], in test [19] and in test [14] was inactive.
Regarding `CNC(=O)Oc1cccc(N=CN(C)C)c1`, the outcome in [1], in test [2], in test [3], in [4], in test [15] and in [5] was inactive. Also, the outcome in test [6], in [7], in [8], in [16], in [9] and in [10] was inactive. The call in test [11], in [12], in [13] and in test [14] was inactive.
As for `COc1nn(CSP(=S)(OC)OC)c(=O)s1`, the compound was classed as inactive in test [1], in test [2], in [3], in test [4], in test [15] and in test [5]. Further, the outcome in test [6], in [7], in [8], in test [16], in [18] and in test [9] was inactive. The compound was classed as inactive in [10], in [11], in [12], in test [13] and in test [14].

A word on the AC50: it is the concentration giving half of the maximal activity seen.
